Source: PubChem (National Center for Advancing Translational Sciences (NCATS))
BAZ2B block: qHTS Assay for Inhibitors of BAZ2B; AlphaScreen BAZ2B-H3K14Ac peptide displacement; Potency, µM (titrated, usually from 114 µM), hits mostly inhibitors; hit rate 4.4% among 360,000; AID 504333, 2011; note: nearly all actives have a fitted effect of over 60% in size
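Complex of BAZ2B and biotin-H3K14Ac (50 nM apiece) forms over 30 min at RT, then faces library compounds up to 110 uM for another 30 min; AlphaScreen beads added, 20 min dark incubation, luminescence read.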
PLK1 PBD block: qHTS for Inhibitors of PLK1-PDB (polo-like kinase 1 - polo-box domain): Primary Screen. AID 720504, 2013. Serine/threonine-protein kinase PLK1 (Homo sapiens), P53350. Potency, µM, hits mostly inhibitors. Plk1 PBD binding of FITC phosphopeptide, fluorescence polarization. hit rate 2.8% among 360,000; note: series mostly up to about 57 µM; nearly all actives have a fitted effect of over 65% in size
PI5P4K alpha inh: qHTS for Inhibitors of phosphatidylinositol 5-phosphate 4-kinase (PI5P4K) | Phosphatidylinositol 5-phosphate 4-kinase type-2 alpha (Homo sapiens), P48426 | PI5P4Kalpha enzyme, ADP-Glo luminescence, 60 min; stronger effect = lower value | max response, % | hit rate 1.2% among 330,000; active = max response of -50% or lower; inconclusive = between -30% and -50%; inactive = -30% or higher; note: value at the top dose of about 77 µM
Target sequence (P48426 whole entry, looked up): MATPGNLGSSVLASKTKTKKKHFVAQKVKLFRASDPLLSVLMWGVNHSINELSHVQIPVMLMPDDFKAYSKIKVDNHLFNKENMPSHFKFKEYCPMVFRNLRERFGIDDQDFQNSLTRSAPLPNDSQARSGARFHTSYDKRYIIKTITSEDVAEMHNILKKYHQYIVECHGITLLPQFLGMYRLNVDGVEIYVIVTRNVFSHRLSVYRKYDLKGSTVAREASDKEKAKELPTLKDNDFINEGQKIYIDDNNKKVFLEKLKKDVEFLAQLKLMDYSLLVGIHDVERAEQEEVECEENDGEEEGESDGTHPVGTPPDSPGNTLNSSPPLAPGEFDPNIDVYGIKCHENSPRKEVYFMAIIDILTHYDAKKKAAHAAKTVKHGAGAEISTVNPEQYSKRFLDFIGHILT
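Enzyme plus substrate dispensed, test compounds pinned in, then ATP (5 microM final) added. After 60 min at RT, ADP-Glo reagent 1 for 45 min and reagent 2 for 30 min preceded luminescence imaging.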
HP1b binding inh: HTS for Inhibitors of HP1-beta Chromodomain Interactions with Methylated Histone Tails | Chromobox protein homolog 1 (Homo sapiens), P83916 | AlphaScreen HP1-beta / biotin-H3K9me3 peptide binding | Potency, µM (highest dose often 114 µM), most hits filed as inhibitors | hit rate 0.56% among 390,000 | AID 540317, 2011; note: nearly all actives have a fitted effect of over 70% in size
Target sequence (P83916 whole entry, looked up): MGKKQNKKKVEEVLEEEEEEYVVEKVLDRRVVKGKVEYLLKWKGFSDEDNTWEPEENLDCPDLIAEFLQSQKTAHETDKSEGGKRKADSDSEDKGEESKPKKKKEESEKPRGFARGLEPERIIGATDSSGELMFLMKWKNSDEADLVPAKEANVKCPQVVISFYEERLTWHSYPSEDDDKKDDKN
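Compound inhibition of the preformed complex between 50 nM HP1-beta and 50 nM biotinylated H3K9me3 peptide was read by AlphaScreen. Buffer was PBS pH 7.4 with 0.01% Tween-20. Incubations ran 30 min at room temperature, with 10 ug/mL donor/acceptor beads.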
KAT2A inh: qHTS Assay for Inhibitors of GCN5L2; Potency, µM (top dose mostly 58.9 µM), usual class: inhibitors; Histone acetyltransferase KAT2A (Homo sapiens), Q92830; AID 504327, 2011; GCN5L2 HAT assay, ThioGlo1 CoA-SH fluorescence; hit rate 0.21% among 390,000
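ThioGlo1-coupled HAT assay: 20nM GCN5L2, 70uM acetyl-CoA, 75uM H3(1-25) peptide, pH 7.5. Fluorescence read at 340/540nm at start and after 20 min at room temperature.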
JMJD2A Tudor: qHTS Assay for Inhibitors of JMJD2A-Tudor Domain; AID 504339, 2011; Lysine-specific demethylase 4A (Homo sapiens), O75164; AlphaScreen JMJD2A-Tudor / H3K4me3 peptide binding; hit rate 4.4% among 390,000; Potency, µM (doses to about 114 µM), actives largely listed as inhibitors; note: nearly all actives have a fitted effect of over 50% in size
Of the large screens only hits and unclear results are named; the others gave an inactive call. Only some compounds are listed: those with a hit (about 7% of all), similar ones and a draw of the others. Unless noted, calls come from the whole dose curve; as a rule, active = well fitted curve in the direction sought with a large enough effect; inconclusive = small, poorly fitted or top-dose-only effect, or another doubt; inactive = no such curve, though single readings can be large; an effect the other way counts as inactive or inconclusive.

O=C(CNCCc1ccccc1)Nc1ccc(C(=O)N2CCCCC2)cc1	BAZ2B block 39.8µM, HP1b binding inh inconclusive, JMJD2A Tudor 22.4µM
Cc1cc(OCCOCCN2CCCC2)ccc1C(C)C	BAZ2B block inconclusive, JMJD2A Tudor 5µM
N#C/C(=C\c1c(N2CCC(C(N)=O)CC2)nc2ccccn2c1=O)C(=O)NC1CCCCC1	none
Cc1ccc(-c2csc3ncnc(SCc4ccc(C(=O)O)cc4)c23)cc1	BAZ2B block 50.1µM, KAT2A inh inconclusive, JMJD2A Tudor inconclusive
COC(=O)Nc1ccc(S(=O)(=O)NC2CCCCC2)cc1	none
Cc1ccc(NC(=O)c2cc(=O)n(Cc3ccccc3)c(=O)[nH]2)cc1C	PLK1 PBD block 24µM, JMJD2A Tudor 10µM
COCCN(C(=O)COC(=O)CSc1ccc(Cl)cc1)c1c(N)n(Cc2ccccc2)c(=O)[nH]c1=O	none
O=C(Nc1nc2nc(-c3ccccc3)cc(=O)n2[nH]1)c1ccc(Cl)cc1	BAZ2B block 79µM, JMJD2A Tudor inconclusive (no result: PLK1 PBD block, PI5P4K alpha inh)
O=C(NCc1ccco1)c1ccccc1Br	PLK1 PBD block 27µM, JMJD2A Tudor 50µM
COC(=O)Cn1c(O)c(N=NC(=O)c2ccc3c(c2)OCO3)c2ccccc21	none
CCOc1ccc(N(C(C)C(=O)N2CCCC2)S(C)(=O)=O)cc1 (stereo not drawn)	PLK1 PBD block 19µM, JMJD2A Tudor inconclusive
COc1cccc(N2CCN(C(=O)CN3C(=O)NC(C)(c4ccc5ccccc5c4)C3=O)CC2)c1 (stereo not drawn)	JMJD2A Tudor inconclusive
c1ccc(SCc2nc(-c3ccncc3)no2)cc1	PLK1 PBD block 13µM (no result: PI5P4K alpha inh)
CCc1ccc(CNc2ccc(O)cc2)cc1	BAZ2B block 40µM, PLK1 PBD block 30µM, PI5P4K alpha inh -54, JMJD2A Tudor 56µM
O=C(Nc1nnc(-c2ccco2)o1)C1CCCCC1	BAZ2B block inconclusive, JMJD2A Tudor 89µM
Cc1nn(-c2ccccc2)c(OC(=O)c2ccc(Cl)cc2)c1S(=O)(=O)c1ccccc1	none (no result: PLK1 PBD block, PI5P4K alpha inh)
Cc1ccc(S(=O)(=O)NCC(=O)NCC(=O)OCC(=O)N2CC(=O)Nc3ccccc32)cc1C	PLK1 PBD block 17µM, HP1b binding inh inconclusive, JMJD2A Tudor inconclusive
COC1=CC(=O)c2ccccc2C1=O	none (no result: BAZ2B block)
CC1CN(S(=O)(=O)c2ccc(C(=O)Nc3nnc(-c4ccco4)o3)cc2)CC(C)O1 (stereo not drawn)	BAZ2B block inconclusive
COC(=O)C1=C(C)NC(=O)/C1=C\c1cc(C)n(-c2c(C)cccc2C)c1C	BAZ2B block 31.6µM, HP1b binding inh inconclusive, JMJD2A Tudor 31.6µM (no result: PI5P4K alpha inh)
COc1ccc(C(=O)C=Cc2ccc(OCc3ccccc3)c(OC)c2)cc1OC	none (no result: BAZ2B block, HP1b binding inh, KAT2A inh, JMJD2A Tudor)
CCCCCCCCCCOC(=O)NC1CCS(=O)(=O)C1 (stereo not drawn)	none
Cc1c(C(=O)NC(C)c2ccccc2)sc2nc3n(c(=O)c12)CCCC3 (stereo not drawn)	none (no result: PLK1 PBD block, PI5P4K alpha inh)
COc1ccc(OC)c([C@@H]2Nc3ccc(C(=O)O)cc3[C@@H]3C=CC[C@@H]32)c1	JMJD2A Tudor inconclusive (no result: PLK1 PBD block, PI5P4K alpha inh)
Cc1ccc(NC(=O)c2ccccc2)cc1C	none
C=CC(=O)NCC1OCCc2ccccc21 (stereo not drawn)	none
COCCCN1C(=O)C(=O)/C(=C(/O)c2ccc(OC)cc2)C1c1ccc(O)c(OC)c1 (stereo not drawn)	none
O=C(Nc1ccc(Cl)c(Cl)c1)c1cccnc1	none
CCOC(=O)c1cc(-c2ccc(F)cc2)n(CCC(=O)Nc2nc3cc(C)c(C)cc3s2)c1C	none (no result: PLK1 PBD block, PI5P4K alpha inh)
CSc1ccccc1NC(=O)CN(C)Cc1c(O)ccc2ccccc12	BAZ2B block inconclusive, PLK1 PBD block 10.6µM, JMJD2A Tudor 56.2µM
COc1cc(/C=N/N=C2/C(=O)Nc3ccccc32)ccc1O	BAZ2B block inconclusive, JMJD2A Tudor inconclusive
N#Cc1c(C(F)(F)F)cc(-c2cccc(Cl)c2)[nH]c1=O	PLK1 PBD block 21µM, KAT2A inh inconclusive, JMJD2A Tudor inconclusive
CCCOc1ccc(C(=O)c2nc3c(n2O)CCCCC3)cc1	JMJD2A Tudor inconclusive (no result: PI5P4K alpha inh)
CCc1nnc(NC(=O)c2ccc(S(=O)(=O)N(C)c3ccccc3)cc2)o1	PLK1 PBD block 30µM, JMJD2A Tudor 25µM (no result: BAZ2B block)
CCCCC(CC(O)COCCC)c1n[nH]c(=S)n1-c1ccccc1 (stereo not drawn)	JMJD2A Tudor 16µM
COc1ccc(NC2c3ncccc3C(=O)N2Cc2ccccc2)c(OC)c1 (stereo not drawn)	BAZ2B block inconclusive, JMJD2A Tudor 25µM (no result: PI5P4K alpha inh)
Cc1cccc(Nc2nc(N)nc(CN3CCN(c4ccc(F)cc4)CC3)n2)c1	JMJD2A Tudor 56µM
Cc1ccc(Nc2nc(N)nc(CSc3nnnn3-c3ccccc3)n2)cc1	BAZ2B block inconclusive, JMJD2A Tudor 89µM
O=C(O)CCCNC(=O)CC1S/C(=N/N=C/c2ccccc2O)NC1=O (stereo not drawn)	BAZ2B block 50.1µM, PI5P4K alpha inh inconclusive
CN(C)CCCNC(=O)C(=O)Nc1cc2c3c(c1)CCC(=O)N3CCC2	none
Cc1c(Nc2nc(-c3ccc(Cl)cc3)cs2)c(=O)n(-c2ccccc2)n1C	JMJD2A Tudor inconclusive
C=Cc1c(C)/c2[n-]/c1=C\c1[n-]c(c(CC)c1C)/C=c1\[n-]c3c(c1C)C(=O)C(C(=O)[O-])C=3c1[n-]c(c(C)c1CCC(=O)[O-])\C=2.[Cu].[Na+].[Na+] (stereo not drawn)	KAT2A inh 2.5µM (no result: BAZ2B block, PLK1 PBD block, PI5P4K alpha inh, HP1b binding inh, JMJD2A Tudor)
Cc1[nH]c2ccc3ncccc3c2c1C	BAZ2B block 50.1µM
NC(=O)C(=O)NN=C1C2CC3CC(C2)CC1C3	JMJD2A Tudor inconclusive
CC1=C(C(=O)OCc2ccccc2)C(c2cccc([N+](=O)[O-])c2)NC(=O)N1CCCCCC(=O)O (stereo not drawn)	none
O=S1(=O)CC(O)C(N(CCO)C(=S)Nc2ccccc2)C1 (stereo not drawn)	none
Cc1cc(/C=C\c2nc(O)c([N+](=O)[O-])c(=O)[nH]2)c(C)n1-c1ccccc1	BAZ2B block 45µM, PI5P4K alpha inh -63, HP1b binding inh inconclusive, JMJD2A Tudor 56µM
O=C1/C(=C\c2ccccn2)SC(=S)N1Nc1ncc(C(F)(F)F)cc1Cl	BAZ2B block 79.4µM, PLK1 PBD block inconclusive, JMJD2A Tudor 56.2µM (no result: PI5P4K alpha inh)
Cc1nc(-c2ccccn2)nc(SCC(=O)N2CCOCC2)c1Cl	PLK1 PBD block 23.8µM
COCCCN1C(=O)C(O)=C(C(=O)c2ccc(C)o2)C1c1cccc(Br)c1 (stereo not drawn)	KAT2A inh inconclusive, JMJD2A Tudor 89µM (no result: PI5P4K alpha inh)
CCCCc1cc(=O)oc2cc(C)cc(OCC(=O)N[C@@H](CSCc3ccccc3)C(=O)O)c12	KAT2A inh 1.78µM
